Assay results from ChEMBL document CHEMBL1961873, “Compounds: GSK PKIS; Assays: Nanosyn kinase panel” (2012).

Key:
[1] = biological target: Ribosomal protein S6 kinase alpha-6 (Homo sapiens) (UniProt Q9UK32); details: at 1 µM;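 further: each value is a mean inhibition of RSK4 from a GSK PKIS panel screen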
[2] = biological target: T1, Serine/threonine-protein kinase Sgk1 (Homo sapiens) (UniProt O00141); details: at 0.1 µM
T1 sequence (whole entry): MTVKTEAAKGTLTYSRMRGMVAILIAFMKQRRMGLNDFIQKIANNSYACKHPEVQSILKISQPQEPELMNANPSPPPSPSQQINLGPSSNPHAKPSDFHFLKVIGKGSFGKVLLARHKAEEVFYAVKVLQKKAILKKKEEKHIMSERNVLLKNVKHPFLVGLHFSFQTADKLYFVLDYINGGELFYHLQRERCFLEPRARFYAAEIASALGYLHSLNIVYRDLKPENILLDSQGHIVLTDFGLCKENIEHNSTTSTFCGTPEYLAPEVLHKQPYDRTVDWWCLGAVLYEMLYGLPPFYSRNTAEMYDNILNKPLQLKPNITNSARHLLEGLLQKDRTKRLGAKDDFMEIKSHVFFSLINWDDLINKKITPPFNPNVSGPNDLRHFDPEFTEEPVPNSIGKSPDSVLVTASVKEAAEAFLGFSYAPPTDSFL

[3] = biological target: T1, Serine/threonine-protein kinase Sgk1 (Homo sapiens); details: at 1 µM
[4] = biological target: T2, Serine/threonine-protein kinase Sgk2 (Homo sapiens) (UniProt Q9HBY8); details: at 0.1 µM
T2 sequence (whole entry): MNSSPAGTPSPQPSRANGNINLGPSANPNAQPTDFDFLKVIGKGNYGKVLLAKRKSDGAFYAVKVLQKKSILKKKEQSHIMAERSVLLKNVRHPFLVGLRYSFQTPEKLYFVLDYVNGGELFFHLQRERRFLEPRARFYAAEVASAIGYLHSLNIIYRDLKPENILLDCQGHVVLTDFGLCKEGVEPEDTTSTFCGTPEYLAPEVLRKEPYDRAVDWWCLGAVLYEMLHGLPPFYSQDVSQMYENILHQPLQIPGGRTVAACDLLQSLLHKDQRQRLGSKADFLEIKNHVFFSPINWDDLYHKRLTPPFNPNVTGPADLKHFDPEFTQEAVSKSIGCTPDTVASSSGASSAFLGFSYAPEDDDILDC

[5] = biological target: T2, Serine/threonine-protein kinase Sgk2 (Homo sapiens); details: at 1 µM
[6] = biological target: T3, Serine/threonine-protein kinase Sgk3 (Homo sapiens) (UniProt Q96BR1); details: at 0.1 µM
T3 sequence (whole entry): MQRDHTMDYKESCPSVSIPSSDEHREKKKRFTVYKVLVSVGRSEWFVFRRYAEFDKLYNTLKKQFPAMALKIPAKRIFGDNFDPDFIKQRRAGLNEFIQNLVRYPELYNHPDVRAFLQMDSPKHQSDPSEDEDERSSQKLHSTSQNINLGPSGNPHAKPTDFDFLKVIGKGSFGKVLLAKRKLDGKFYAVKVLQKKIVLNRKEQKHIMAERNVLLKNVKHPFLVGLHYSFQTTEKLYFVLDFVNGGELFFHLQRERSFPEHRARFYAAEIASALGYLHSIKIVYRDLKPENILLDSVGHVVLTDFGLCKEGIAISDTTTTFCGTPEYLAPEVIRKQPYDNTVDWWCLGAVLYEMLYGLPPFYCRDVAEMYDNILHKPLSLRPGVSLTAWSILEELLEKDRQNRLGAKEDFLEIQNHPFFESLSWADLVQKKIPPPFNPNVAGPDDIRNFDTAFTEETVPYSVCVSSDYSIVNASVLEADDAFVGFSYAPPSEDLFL

[7] = biological target: T3, Serine/threonine-protein kinase Sgk3 (Homo sapiens); details: at 1 µM
[8] = biological target: 5'-AMP-activated protein kinase catalytic subunit alpha-1 (Homo sapiens) (UniProt Q13131); details: at 0.1 µM
[9] = biological target: 5'-AMP-activated protein kinase catalytic subunit alpha-1 (Homo sapiens) (UniProt Q13131); details: at 1 µM
[10] = biological target: 5'-AMP-activated protein kinase catalytic subunit alpha-2 (Homo sapiens) (UniProt P54646); details: at 0.1 µM
[11] = biological target: 5'-AMP-activated protein kinase catalytic subunit alpha-2 (Homo sapiens) (UniProt P54646); details: at 1 µM
[12] = biological target: T4, NUAK family SNF1-like kinase 1 (Homo sapiens) (UniProt O60285); details: at 0.1 µM
T4 sequence (whole entry): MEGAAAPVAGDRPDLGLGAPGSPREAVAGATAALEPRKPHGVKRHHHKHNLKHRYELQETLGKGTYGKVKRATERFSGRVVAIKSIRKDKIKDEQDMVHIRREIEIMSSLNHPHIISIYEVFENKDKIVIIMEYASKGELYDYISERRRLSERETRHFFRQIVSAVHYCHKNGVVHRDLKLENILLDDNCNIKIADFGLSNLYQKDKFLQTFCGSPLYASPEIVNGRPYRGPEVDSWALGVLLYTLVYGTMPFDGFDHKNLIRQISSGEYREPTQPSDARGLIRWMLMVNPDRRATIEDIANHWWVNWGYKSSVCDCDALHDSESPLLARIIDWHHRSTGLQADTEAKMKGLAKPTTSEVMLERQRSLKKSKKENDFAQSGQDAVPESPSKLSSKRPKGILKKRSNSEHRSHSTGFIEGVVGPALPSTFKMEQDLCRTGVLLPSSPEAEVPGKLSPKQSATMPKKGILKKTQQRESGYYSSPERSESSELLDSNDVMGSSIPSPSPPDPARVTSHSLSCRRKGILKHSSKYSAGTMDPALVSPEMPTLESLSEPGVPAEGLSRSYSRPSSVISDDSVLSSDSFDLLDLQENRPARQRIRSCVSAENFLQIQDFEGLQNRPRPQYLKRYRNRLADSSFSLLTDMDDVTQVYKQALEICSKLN

[13] = biological target: T4, NUAK family SNF1-like kinase 1 (Homo sapiens); details: at 1 µM
[14] = biological target: T5, Serine/threonine-protein kinase BRSK1 (Homo sapiens) (UniProt Q8TDC3); details: at 0.1 µM
T5 sequence (whole entry): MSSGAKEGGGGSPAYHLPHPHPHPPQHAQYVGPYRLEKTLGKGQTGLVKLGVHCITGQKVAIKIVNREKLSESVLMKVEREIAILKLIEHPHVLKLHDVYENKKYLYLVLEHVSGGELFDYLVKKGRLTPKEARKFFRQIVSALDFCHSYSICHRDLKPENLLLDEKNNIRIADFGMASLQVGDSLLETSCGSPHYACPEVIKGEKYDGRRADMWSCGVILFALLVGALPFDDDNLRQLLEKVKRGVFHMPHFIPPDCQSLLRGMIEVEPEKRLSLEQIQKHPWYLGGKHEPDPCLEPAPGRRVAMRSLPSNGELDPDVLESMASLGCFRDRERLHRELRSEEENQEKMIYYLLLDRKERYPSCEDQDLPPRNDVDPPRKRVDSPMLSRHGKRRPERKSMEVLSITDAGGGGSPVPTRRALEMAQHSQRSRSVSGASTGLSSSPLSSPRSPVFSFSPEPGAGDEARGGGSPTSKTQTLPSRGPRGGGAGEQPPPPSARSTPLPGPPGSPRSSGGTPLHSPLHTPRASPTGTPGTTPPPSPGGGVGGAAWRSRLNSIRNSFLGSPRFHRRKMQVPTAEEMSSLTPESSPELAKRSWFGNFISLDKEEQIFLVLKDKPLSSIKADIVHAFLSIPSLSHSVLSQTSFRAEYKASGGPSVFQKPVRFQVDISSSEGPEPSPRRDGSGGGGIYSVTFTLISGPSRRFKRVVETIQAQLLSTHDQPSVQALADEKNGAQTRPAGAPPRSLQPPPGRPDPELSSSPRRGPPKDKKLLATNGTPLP

[15] = biological target: T5, Serine/threonine-protein kinase BRSK1 (Homo sapiens); details: at 1 µM
[16] = biological target: T6, Serine/threonine-protein kinase BRSK2 (Homo sapiens) (UniProt Q8IWQ3); details: at 0.1 µM
T6 sequence (whole entry): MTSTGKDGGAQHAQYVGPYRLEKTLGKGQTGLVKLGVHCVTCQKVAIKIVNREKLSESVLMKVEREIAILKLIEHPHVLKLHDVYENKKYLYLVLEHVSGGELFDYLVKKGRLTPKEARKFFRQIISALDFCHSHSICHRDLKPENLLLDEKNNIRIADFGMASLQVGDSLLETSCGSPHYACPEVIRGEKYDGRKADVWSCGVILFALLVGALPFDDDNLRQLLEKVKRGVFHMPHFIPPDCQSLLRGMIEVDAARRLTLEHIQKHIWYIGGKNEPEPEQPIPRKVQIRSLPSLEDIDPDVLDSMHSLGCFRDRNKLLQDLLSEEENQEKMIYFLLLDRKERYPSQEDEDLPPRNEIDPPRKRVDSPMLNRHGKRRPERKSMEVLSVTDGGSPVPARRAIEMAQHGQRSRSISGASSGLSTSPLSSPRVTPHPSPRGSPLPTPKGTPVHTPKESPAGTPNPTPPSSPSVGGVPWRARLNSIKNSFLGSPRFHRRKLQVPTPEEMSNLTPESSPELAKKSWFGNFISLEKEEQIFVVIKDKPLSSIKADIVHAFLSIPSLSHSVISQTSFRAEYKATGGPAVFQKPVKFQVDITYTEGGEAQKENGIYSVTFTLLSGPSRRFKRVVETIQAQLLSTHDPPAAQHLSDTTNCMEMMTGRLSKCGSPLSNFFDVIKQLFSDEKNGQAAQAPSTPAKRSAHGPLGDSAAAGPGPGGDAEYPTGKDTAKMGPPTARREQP

[17] = biological target: T6, Serine/threonine-protein kinase BRSK2 (Homo sapiens); details: at 1 µM
[18] = biological target: Calcium/calmodulin-dependent protein kinase type 1D (Homo sapiens) (UniProt Q8IU85); details: at 0.1 µM
[19] = biological target: Calcium/calmodulin-dependent protein kinase type 1D (Homo sapiens) (UniProt Q8IU85); details: at 1 µM
[20] = biological target: Calcium/calmodulin-dependent protein kinase type II subunit alpha (Homo sapiens) (UniProt Q9UQM7); details: at 0.1 µM;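 further: reported values are averages (mean inhibition of CAMK2A)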
Calcium/calmodulin-dependent protein kinase type II subunit alpha (Homo sapiens), sequence (Q9UQM7 whole entry): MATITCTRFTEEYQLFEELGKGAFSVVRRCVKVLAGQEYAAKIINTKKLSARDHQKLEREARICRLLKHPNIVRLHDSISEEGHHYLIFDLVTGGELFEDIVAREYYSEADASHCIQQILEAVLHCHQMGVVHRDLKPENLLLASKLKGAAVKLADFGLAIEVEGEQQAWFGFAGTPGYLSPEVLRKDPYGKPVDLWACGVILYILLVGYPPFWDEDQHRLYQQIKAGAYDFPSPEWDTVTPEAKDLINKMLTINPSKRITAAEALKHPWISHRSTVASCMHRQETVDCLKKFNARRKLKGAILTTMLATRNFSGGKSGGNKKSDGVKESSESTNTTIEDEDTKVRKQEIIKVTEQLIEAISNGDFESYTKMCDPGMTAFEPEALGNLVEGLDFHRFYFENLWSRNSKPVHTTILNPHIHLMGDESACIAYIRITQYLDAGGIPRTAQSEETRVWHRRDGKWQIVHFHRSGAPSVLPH

5'-AMP-activated protein kinase catalytic subunit alpha-1 (Homo sapiens), sequence (Q13131 whole entry, looked up): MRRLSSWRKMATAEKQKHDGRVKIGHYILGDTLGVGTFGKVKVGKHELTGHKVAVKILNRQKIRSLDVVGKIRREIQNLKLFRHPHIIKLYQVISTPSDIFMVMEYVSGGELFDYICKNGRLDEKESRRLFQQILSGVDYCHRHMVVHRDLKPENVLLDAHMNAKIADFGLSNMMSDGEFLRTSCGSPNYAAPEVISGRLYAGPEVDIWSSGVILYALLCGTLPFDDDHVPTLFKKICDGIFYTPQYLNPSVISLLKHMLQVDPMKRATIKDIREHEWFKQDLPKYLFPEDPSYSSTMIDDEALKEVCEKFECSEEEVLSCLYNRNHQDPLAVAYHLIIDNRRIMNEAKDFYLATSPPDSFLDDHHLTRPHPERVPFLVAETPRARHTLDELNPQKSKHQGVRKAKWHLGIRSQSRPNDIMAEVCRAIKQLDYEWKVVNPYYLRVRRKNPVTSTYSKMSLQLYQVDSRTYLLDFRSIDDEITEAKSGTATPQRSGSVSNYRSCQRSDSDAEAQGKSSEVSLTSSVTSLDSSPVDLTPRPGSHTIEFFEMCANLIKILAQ
5'-AMP-activated protein kinase catalytic subunit alpha-2 (Homo sapiens), sequence (P54646 whole entry, looked up): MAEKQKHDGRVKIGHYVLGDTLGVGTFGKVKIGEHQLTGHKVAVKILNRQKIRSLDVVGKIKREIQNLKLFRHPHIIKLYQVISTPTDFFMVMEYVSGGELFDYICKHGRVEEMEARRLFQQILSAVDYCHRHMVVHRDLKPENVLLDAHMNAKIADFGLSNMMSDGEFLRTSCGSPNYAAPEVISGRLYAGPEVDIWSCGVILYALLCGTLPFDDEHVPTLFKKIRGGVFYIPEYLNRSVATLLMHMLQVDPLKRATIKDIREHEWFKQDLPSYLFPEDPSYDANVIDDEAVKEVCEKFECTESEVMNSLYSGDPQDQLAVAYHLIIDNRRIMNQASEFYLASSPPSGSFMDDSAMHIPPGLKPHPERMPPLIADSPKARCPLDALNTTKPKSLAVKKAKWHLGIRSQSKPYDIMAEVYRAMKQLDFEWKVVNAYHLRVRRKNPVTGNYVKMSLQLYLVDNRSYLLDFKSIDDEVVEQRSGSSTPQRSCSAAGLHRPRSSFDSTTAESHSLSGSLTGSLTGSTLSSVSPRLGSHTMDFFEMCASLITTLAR
Calcium/calmodulin-dependent protein kinase type 1D (Homo sapiens), sequence (Q8IU85 whole entry, looked up): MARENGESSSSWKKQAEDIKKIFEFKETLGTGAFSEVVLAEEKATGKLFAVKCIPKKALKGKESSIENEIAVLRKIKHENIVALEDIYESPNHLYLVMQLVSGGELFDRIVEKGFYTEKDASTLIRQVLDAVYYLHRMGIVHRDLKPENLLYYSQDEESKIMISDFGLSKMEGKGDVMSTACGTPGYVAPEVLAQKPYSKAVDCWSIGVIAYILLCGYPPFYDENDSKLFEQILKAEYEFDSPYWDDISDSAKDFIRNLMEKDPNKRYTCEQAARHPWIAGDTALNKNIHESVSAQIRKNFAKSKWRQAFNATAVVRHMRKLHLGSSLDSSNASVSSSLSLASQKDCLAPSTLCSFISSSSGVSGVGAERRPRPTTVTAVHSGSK
Ribosomal protein S6 kinase alpha-6 (Homo sapiens), sequence (Q9UK32 whole entry): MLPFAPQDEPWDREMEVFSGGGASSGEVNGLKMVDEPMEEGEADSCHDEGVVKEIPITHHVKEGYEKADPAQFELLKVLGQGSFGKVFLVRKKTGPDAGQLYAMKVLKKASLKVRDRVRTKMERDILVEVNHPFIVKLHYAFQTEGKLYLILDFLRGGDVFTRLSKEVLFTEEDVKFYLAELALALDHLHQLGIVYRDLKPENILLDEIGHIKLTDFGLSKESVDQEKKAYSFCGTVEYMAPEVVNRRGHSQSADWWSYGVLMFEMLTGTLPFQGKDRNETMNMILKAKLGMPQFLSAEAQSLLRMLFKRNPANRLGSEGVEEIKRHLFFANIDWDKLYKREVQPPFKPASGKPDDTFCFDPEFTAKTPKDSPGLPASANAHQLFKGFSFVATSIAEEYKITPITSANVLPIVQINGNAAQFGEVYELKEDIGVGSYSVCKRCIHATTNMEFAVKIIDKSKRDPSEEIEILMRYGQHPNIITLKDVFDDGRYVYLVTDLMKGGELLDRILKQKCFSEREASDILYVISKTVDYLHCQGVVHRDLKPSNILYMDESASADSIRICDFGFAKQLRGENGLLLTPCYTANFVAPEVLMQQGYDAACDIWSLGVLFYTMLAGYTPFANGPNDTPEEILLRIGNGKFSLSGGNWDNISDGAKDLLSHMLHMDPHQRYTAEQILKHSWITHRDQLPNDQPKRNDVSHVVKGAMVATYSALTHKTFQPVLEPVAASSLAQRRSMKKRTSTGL

Row | Structure (SMILES) | inhibition [1] [%] | inhibition [2] [%] | inhibition [3] [%] | inhibition [4] [%] | inhibition [5] [%] | inhibition [6] [%] | inhibition [7] [%] | inhibition [8] [%] | inhibition [9] [%] | inhibition [10] [%] | inhibition [11] [%] | inhibition [12] [%] | inhibition [13] [%] | inhibition [14] [%] | inhibition [15] [%] | inhibition [16] [%] | inhibition [17] [%] | inhibition [18] [%] | inhibition [19] [%] | inhibition [20] [%]
1 | CS(=O)(=O)Nc1ccc(-c2ccc3c(NC(=O)C4CC4)n[nH]c3c2)cc1 | 3.46 | 3.96 | 2.95 | 0.2 | 4.06 | 2.22 | 0.14 | 3.58 | 6.37 | 10.3 | 40 | -6.19 | 2.46 | 3.42 | 5.22 | 2.03 | 4.96 | 0.46 | 1.58 | 4.36
2 | CCCNc1cccc(-n2ncc3c(N/N=C/c4ccncc4)ncnc32)c1 | 3.54 | 2.34 | 13.6 | 2.41 | 10.9 | 3.53 | 5.07 | 1.8 | 3.53 | -1.29 | 2.07 | 5.36 | 36.3 | 2.58 | 24.7 | 4.13 | 29 | 0.76 | 1.66 | 1.4
3 | NS(=O)(=O)c1ccc(N/N=C2\C(=O)Nc3cccc(CCc4ccncc4)c32)cc1 | 7.42 | 1.76 | 1.65 | 3.09 | -0.79 | -1.13 | -0.92 | 4.83 | 8.26 | 3.2 | 11.6 | 47.4 | 62.5 | 1.52 | 7.67 | 3.33 | 15.8 | 0.4 | 1.14 | -1.5
4 | CN1CCC(n2cnc(-c3ccc(F)cc3)c2-c2ccnc(NCCO)n2)CC1 | 1.96 | 3.61 | 6.71 | 0.04 | 5.93 | 5.14 | 3.95 | 2.98 | 6.22 | 1.25 | 3.88 | 1.51 | 0.83 | 1.04 | 3.71 | 2.24 | 6.29 | -1.1 | -1.38 | 8.05
5 | CNC(=O)c1cncc(/C=C/c2ccccc2C)c1 | 0.63 | 3.1 | 5.48 | 2.67 | 0.66 | 1.58 | 4.02 | 3.16 | 7.91 | 2.05 | 6.66 | 2.2 | 9.32 | 2.32 | 15 | 3.54 | 17.4 | -0.17 | -0.91 | 4.14
6 | CCOc1ccc2c(-c3ccnc(Nc4cc(OC)cc(C(F)(F)F)c4)n3)cnn2n1 | 0.36 | -0.01 | 1.56 | 0.96 | 3.1 | 1.37 | -0.48 | 0.25 | 1.28 | 1.34 | 3.94 | 4.52 | 21.2 | 0.53 | 5.51 | 1.89 | 6.6 | 0.33 | 2.28 | -1.52
